# This is one part of a sample in which the strongest signals are shown more often than they occur.
# B1: CCL1 (Coprinopsis cinerea) (protein)
# chain: MDTQAKPPAGRYVIYNRVLSPNGEKLALTYPGYQREALTLTPLHHSANQIWILNNWDATTSSLTPETARNTQVGWGSGNVPIVLPPGNYVWTLASSAGGYIIQDGGKTVYWNAGEAVANTKVSIGGDNGLQARWIFERV
# Experiments:
# Assay in all cases: glycan array binding signal (z-score within array); higher = stronger binding
# Conditions in all cases: glycan notation: IUPAC condensed, linker removed
# Gal6S(b1-3)GlcNAc = target: Gal6S(b1-3)GlcNAc
# Outline: (§1)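 Glycan array data were curated from 3228 arrays in the Consortium for Functional Glycomics database and kept only where the protein sequence was available. Glycan names were converted to IUPAC-condensed notation, and columns mapping to the same glycan were averaged. The binding signal is a within-array Z-score, averaged across arrays of the same protein sequence at different concentrations or buffers and across linkers. Negative Z-scores can be read as non-binding.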
# GalNAc(b1-4)GlcNAc = target: GalNAc(b1-4)GlcNAc
# Outline: as §1
# Glc(b1-4)Glc = target: Glc(b1-4)Glc
# Outline: as §1
# Glc(b1-6)Glc = target: Glc(b1-6)Glc
# Outline: as §1
# [1] = target: Man(a1-2)Man(a1-3)[Man(a1-2)Man(a1-6)]Man
# Outline: as §1
# [2] = target: Man(a1-2)Man(a1-6)[Man(a1-3)]Man(a1-6)[Man(a1-2)Man(a1-2)Man(a1-3)]Man(b1-4)GlcNAc(b1-4)GlcNAc
# Outline: as §1
# [3] = target: Neu5Ac(a2-3)Gal(b1-3)GalNAc(b1-4)[Neu5Ac(a2-3)]Gal(b1-4)Glc
# Outline: as §1
# [4] = target: Neu5Ac(a2-3)Gal(b1-3)GlcNAc
# Outline: as §1
# [5] = target: Neu5Ac(a2-3)Gal(b1-3)[Neu5Ac(a2-6)]GalNAc
# Outline: as §1
# [6] = target: Neu5Ac(a2-3)Gal(b1-4)GlcNAc(b1-3)Gal(b1-4)[Fuc(a1-3)]GlcNAc
# Outline: as §1
# [7] = target: Neu5Ac(a2-3)Gal(b1-4)[Fuc(a1-3)]GlcNAc(b1-3)Gal
# Outline: as §1
# [8] = target: Neu5Ac(a2-3)Gal(b1-4)[Fuc(a1-3)]GlcNAc(b1-3)Gal(b1-4)[Fuc(a1-3)]GlcNAc(b1-3)Gal(b1-4)[Fuc(a1-3)]GlcNAc
# Outline: as §1
# [9] = target: Neu5Ac(a2-3)Gal6S(b1-4)[Fuc(a1-3)]GlcNAc
# Outline: as §1
# [10] = target: Neu5Ac(a2-3)[Neu5Ac(a2-6)]GalNAc
# Outline: as §1
# [11] = target: Neu5Ac(a2-8)Neu5Ac(a2-3)[GalNAc(b1-4)]Gal(b1-4)Glc
# Outline: as §1
binder,measurement,setting,value
B1,glycan array binding signal (z-score),Gal6S(b1-3)GlcNAc,-0.152
same,glycan array binding signal (z-score),GalNAc(b1-4)GlcNAc,-0.159
same,glycan array binding signal (z-score),Glc(b1-4)Glc,-0.115
same,glycan array binding signal (z-score),Glc(b1-6)Glc,-0.128
same,glycan array binding signal (z-score),[1],-0.124
same,glycan array binding signal (z-score),[2],-0.138
same,glycan array binding signal (z-score),[3],-0.132
same,glycan array binding signal (z-score),[4],-0.117
same,glycan array binding signal (z-score),[5],1.63
same,glycan array binding signal (z-score),[6],-0.148
same,glycan array binding signal (z-score),[7],3.29
same,glycan array binding signal (z-score),[8],1.58
same,glycan array binding signal (z-score),[9],1.5
same,glycan array binding signal (z-score),[10],-0.149
same,glycan array binding signal (z-score),[11],-0.127
